# From PMC7862700, “An all-to-all approach to the identification of sequence-specific readers for epigenetic DNA modifications on cytosine”
# Key:
# Assay in all cases: DAPPL (digital affinity profiling via proximity ligation, sequencing); 10 mM Tris-HCl pH 7.5, 50 mM NaCl, 1 mM DTT, 4% glycerol, room temperature, 30 min; GST-TFs on glutathione beads, 16-mer random dsDNA library, 0.1% formaldehyde crosslink after washing; high values mean tight binding
# FLI1 = target: T1, FLI1 (Homo sapiens, UniProt Q01543 1-452); settings: protein: recombinant; tags: N-terminal GST; dsDNA, one strand shown
# T1 sequence: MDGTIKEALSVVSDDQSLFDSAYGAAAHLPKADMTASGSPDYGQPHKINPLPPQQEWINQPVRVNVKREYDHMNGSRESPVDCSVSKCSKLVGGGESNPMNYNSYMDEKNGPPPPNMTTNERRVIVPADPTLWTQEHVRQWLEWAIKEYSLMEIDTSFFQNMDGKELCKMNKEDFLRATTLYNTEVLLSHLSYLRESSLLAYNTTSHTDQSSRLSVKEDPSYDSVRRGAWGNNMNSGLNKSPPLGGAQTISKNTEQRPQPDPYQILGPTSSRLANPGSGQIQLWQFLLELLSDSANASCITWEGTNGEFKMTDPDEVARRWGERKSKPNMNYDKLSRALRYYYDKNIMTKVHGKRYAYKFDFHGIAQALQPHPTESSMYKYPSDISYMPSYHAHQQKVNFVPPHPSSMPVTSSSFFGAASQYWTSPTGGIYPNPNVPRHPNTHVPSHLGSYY
# Method in brief: (§1)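 Sequencing on an Illumina NextSeq500 followed washing, crosslinking with 0.1% formaldehyde, proximity ligation (BsaI/T4 ligase, 1 h, 37 °C) and PCR amplification of pools that had been incubated for 30 min at room temperature with 200 nmole of a random double-stranded 16-mer DNA library in Tris/NaCl/DTT/glycerol buffer. Each pool held DNA-barcoded human transcription factors, expressed in yeast as GST fusions and captured on glutathione beads, plus a tag-only sample. Binding signal is a hexamer's read frequency for a factor divided by its frequency in the tag-only sample.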
# ELK1 = target: T2, ELK1 (Homo sapiens, UniProt P19419 1-428); settings: protein: recombinant; tags: N-terminal GST; dsDNA, one strand shown
# T2 sequence: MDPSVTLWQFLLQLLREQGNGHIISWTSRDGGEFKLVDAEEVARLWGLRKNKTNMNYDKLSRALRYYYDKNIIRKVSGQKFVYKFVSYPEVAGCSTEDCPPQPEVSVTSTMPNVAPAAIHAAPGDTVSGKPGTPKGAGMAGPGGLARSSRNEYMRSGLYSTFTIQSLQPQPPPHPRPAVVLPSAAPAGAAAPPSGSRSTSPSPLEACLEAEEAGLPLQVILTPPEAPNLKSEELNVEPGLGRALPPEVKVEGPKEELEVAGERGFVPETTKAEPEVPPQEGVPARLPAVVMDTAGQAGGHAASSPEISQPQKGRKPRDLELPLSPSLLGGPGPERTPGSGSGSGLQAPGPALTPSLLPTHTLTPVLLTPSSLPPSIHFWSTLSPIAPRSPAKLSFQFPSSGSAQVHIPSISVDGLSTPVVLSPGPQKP
# Method in brief: as §1
# GABPA = target: T3, GABPA (Homo sapiens, UniProt Q06546 1-454); settings: protein: recombinant; tags: N-terminal GST; dsDNA, one strand shown
# T3 sequence: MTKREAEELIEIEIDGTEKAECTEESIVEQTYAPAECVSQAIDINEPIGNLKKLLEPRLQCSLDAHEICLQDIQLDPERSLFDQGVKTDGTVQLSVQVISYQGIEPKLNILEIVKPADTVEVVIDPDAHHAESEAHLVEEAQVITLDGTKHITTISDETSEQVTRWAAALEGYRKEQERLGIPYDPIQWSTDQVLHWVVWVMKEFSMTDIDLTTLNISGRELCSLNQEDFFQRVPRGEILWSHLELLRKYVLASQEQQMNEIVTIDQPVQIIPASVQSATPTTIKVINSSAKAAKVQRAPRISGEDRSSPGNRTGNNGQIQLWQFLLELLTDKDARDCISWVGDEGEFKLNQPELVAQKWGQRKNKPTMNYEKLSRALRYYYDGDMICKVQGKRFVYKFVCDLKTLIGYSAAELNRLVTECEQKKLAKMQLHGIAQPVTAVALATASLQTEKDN
# Method in brief: as §1
# ERG = target: T4, ERG (Homo sapiens, UniProt P11308 1-479); settings: protein: recombinant; tags: N-terminal GST; dsDNA, one strand shown
# T4 sequence: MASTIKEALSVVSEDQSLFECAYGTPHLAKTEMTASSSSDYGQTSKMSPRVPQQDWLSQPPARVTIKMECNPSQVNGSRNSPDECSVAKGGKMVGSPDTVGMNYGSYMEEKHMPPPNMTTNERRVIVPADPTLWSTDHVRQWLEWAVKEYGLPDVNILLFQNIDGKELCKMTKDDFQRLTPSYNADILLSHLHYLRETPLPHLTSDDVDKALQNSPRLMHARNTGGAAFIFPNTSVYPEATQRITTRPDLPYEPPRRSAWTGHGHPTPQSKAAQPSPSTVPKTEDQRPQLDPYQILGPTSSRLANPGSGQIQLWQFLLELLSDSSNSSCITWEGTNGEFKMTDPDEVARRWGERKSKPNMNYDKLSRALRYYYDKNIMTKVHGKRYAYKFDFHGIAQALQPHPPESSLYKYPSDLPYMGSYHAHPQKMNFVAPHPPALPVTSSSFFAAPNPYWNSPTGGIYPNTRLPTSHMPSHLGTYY
# Method in brief: as §1
# ELF1 = ELF1 (Homo sapiens, UniProt P32519 1-619); settings: protein: recombinant; tags: N-terminal GST; dsDNA, one strand shown
# Method in brief: as §1
# EHF = target: T5, EHF (Homo sapiens, UniProt Q9NZC4 1-300); settings: protein: recombinant; tags: N-terminal GST; dsDNA, one strand shown
# T5 sequence: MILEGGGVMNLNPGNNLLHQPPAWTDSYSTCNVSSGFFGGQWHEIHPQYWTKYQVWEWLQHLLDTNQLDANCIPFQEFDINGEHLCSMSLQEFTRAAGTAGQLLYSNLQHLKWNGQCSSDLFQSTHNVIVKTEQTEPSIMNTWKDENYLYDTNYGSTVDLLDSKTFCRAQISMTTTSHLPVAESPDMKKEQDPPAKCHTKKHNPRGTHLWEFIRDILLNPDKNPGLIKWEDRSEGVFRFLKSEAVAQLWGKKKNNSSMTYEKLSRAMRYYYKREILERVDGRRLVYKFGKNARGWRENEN
# Method in brief: as §1
# SPI1 = SPI1 (Homo sapiens, UniProt P17947 1-270); settings: protein: recombinant; tags: N-terminal GST; dsDNA, one strand shown
# Method in brief: as §1
# SPIB = SPIB (Homo sapiens, UniProt Q01892 1-262); settings: protein: recombinant; tags: N-terminal GST; dsDNA, one strand shown
# Method in brief: as §1
# ELK3 = target: T6, ELK3 (Homo sapiens, UniProt P41970 1-407); settings: protein: recombinant; tags: N-terminal GST; dsDNA, one strand shown
# T6 sequence: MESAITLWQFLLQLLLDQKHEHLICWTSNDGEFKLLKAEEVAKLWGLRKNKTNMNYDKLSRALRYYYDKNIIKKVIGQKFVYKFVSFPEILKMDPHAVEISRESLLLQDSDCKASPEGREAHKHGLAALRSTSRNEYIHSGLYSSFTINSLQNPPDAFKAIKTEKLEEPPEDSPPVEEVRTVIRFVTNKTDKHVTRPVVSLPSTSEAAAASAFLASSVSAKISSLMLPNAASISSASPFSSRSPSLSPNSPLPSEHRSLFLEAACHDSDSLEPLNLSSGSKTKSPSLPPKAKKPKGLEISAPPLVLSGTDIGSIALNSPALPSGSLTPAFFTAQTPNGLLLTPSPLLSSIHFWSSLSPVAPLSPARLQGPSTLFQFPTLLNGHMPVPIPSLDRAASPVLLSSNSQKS
# Method in brief: as §1
# FEV = target: T7, FEV (Homo sapiens, UniProt Q99581 1-238); settings: protein: recombinant; tags: N-terminal GST; dsDNA, one strand shown
# T7 sequence: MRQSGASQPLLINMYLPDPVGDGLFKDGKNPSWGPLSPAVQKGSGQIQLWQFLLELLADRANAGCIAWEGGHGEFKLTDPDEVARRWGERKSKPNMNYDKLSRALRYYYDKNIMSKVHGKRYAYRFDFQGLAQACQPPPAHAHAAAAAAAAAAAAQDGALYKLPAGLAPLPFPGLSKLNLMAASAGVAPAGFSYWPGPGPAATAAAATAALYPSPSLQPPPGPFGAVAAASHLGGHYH
# Method in brief: as §1
# ETV5 = ETV5 (Homo sapiens, UniProt P41161 1-510); settings: protein: recombinant; tags: N-terminal GST; dsDNA, one strand shown
# Method in brief: as §1
# HSF1 = HSF1 (Homo sapiens, UniProt Q00613 1-529); settings: protein: recombinant; tags: N-terminal GST; chain copies: 3; dsDNA, one strand shown
# Method in brief: as §1
# SPIC = target: T8, SPIC (Homo sapiens, UniProt Q8N5J4 1-248); settings: protein: recombinant; tags: N-terminal GST; dsDNA, one strand shown
# T8 sequence: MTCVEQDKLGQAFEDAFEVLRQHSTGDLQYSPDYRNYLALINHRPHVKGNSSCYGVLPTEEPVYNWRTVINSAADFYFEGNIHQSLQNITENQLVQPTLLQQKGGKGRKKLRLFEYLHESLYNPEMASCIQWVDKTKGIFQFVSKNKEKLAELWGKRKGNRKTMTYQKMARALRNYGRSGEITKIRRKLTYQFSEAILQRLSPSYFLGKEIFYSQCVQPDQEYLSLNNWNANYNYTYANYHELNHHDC
# Method in brief: as §1
# ELF4 = ELF4 (Homo sapiens, UniProt Q99607 1-663); settings: protein: recombinant; tags: N-terminal GST; dsDNA, one strand shown
# Method in brief: as §1
# ELK4 = target: T9, ELK4 (Homo sapiens, UniProt P28324-2 1-405); settings: protein: recombinant; tags: N-terminal GST; dsDNA, one strand shown
# T9 sequence: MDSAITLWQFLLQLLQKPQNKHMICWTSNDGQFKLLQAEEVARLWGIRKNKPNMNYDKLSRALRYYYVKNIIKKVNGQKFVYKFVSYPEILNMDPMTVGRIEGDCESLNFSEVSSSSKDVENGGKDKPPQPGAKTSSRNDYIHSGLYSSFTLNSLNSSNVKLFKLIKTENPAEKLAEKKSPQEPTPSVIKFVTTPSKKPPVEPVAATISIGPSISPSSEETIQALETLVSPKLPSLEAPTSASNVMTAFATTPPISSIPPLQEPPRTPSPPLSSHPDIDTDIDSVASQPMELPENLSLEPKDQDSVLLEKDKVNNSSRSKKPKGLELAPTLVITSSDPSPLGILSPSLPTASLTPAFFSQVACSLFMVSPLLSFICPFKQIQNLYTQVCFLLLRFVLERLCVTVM
# Method in brief: as §1
# ETV2 = target: T10, ETV2 (Homo sapiens, UniProt O00321 1-342); settings: protein: recombinant; tags: N-terminal GST; dsDNA, one strand shown
# T10 sequence: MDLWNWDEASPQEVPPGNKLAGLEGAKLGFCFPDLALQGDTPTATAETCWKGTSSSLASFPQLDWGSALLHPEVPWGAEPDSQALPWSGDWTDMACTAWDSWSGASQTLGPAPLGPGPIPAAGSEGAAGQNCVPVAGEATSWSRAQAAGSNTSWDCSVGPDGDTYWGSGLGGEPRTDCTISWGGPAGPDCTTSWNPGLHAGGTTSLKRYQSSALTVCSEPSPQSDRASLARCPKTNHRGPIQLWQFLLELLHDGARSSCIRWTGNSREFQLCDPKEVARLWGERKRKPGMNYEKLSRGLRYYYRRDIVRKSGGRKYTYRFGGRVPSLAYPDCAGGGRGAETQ
# Method in brief: as §1
# ELF3 = target: T11, ELF3 (Homo sapiens, UniProt P78545 1-371); settings: protein: recombinant; tags: N-terminal GST; dsDNA, one strand shown
# T11 sequence: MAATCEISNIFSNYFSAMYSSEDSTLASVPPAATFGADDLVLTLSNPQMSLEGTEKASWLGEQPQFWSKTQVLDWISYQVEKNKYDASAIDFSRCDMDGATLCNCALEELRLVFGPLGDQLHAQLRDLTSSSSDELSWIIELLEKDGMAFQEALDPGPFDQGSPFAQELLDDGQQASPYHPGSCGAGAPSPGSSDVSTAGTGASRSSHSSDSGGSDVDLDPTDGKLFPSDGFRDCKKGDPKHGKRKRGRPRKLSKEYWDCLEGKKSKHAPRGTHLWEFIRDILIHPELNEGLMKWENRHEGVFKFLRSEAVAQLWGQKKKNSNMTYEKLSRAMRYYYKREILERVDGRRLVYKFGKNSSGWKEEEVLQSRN
# Method in brief: as §1
# CRX = CRX (Homo sapiens, UniProt O43186 1-299); settings: protein: recombinant; tags: N-terminal GST; dsDNA, one strand shown
# Method in brief: as §1
# ETV1 = ETV1 (Homo sapiens, UniProt P50549 1-477); settings: protein: recombinant; tags: N-terminal GST; dsDNA, one strand shown
# Method in brief: as §1
# SPIB, sequence (Q01892 whole entry): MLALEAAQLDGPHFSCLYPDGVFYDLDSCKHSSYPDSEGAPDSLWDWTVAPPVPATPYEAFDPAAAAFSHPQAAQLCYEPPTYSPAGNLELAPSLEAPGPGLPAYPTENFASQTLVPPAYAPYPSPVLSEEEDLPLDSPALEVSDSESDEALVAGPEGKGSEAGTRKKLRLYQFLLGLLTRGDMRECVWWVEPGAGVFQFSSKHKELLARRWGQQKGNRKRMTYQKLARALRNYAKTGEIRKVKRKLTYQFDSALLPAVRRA
# ETV1, sequence (P50549 whole entry): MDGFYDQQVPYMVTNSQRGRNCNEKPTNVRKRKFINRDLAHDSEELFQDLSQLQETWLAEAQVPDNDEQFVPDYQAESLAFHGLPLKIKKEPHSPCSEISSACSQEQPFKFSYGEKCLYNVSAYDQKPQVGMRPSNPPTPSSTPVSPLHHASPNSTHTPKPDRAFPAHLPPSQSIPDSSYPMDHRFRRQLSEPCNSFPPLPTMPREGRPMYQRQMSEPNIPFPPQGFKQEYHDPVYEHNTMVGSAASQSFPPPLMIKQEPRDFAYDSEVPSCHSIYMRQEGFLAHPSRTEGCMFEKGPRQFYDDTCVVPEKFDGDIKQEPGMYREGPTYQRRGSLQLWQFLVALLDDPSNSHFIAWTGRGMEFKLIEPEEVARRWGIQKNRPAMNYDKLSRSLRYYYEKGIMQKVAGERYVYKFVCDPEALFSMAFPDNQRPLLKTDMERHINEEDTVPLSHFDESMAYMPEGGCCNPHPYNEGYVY
# CRX, sequence (O43186 whole entry): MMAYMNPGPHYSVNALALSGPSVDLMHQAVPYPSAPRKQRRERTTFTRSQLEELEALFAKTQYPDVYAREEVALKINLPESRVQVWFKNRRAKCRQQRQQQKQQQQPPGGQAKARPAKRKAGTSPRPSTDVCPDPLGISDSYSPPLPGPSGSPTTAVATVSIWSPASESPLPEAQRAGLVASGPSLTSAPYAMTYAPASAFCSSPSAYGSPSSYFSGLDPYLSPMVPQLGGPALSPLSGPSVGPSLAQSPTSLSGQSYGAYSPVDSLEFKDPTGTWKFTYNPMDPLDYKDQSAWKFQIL
# ELF1, sequence (P32519 whole entry): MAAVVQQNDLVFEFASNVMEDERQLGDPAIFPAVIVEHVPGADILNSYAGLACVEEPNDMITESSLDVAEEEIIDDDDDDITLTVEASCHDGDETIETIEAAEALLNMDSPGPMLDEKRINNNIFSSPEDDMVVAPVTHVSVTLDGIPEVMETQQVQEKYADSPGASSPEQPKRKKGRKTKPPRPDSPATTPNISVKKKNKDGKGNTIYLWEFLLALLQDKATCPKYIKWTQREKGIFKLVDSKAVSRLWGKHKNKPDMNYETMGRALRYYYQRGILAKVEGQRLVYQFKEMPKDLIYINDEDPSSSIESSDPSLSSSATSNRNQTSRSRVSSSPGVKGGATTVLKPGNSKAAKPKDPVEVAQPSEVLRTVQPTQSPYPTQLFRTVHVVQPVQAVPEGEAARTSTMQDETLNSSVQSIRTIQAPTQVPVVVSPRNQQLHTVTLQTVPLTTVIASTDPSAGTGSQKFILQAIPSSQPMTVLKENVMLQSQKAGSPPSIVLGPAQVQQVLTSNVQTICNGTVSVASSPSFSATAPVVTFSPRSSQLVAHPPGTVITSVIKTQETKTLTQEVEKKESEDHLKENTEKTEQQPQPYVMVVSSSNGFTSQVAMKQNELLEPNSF
# ELF4, sequence (Q99607 whole entry): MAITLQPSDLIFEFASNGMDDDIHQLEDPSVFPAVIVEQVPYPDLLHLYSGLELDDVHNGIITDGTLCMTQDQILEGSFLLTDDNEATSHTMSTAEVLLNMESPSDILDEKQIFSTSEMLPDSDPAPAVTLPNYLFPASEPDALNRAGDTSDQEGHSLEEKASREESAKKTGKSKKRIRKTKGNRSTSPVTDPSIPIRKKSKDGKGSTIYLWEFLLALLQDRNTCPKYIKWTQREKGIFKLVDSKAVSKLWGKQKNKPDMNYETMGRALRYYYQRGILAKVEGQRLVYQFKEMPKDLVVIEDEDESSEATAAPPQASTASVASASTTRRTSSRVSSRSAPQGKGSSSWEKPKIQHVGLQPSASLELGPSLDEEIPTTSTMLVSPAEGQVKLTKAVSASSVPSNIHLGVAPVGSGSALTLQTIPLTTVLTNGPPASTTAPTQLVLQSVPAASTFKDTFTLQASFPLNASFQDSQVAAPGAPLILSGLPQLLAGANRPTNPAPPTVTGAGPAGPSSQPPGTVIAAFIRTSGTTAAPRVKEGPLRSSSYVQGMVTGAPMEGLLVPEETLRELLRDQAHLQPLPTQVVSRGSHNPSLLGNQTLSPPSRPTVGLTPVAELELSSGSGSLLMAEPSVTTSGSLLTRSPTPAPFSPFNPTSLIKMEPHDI
# HSF1, sequence (Q00613 whole entry): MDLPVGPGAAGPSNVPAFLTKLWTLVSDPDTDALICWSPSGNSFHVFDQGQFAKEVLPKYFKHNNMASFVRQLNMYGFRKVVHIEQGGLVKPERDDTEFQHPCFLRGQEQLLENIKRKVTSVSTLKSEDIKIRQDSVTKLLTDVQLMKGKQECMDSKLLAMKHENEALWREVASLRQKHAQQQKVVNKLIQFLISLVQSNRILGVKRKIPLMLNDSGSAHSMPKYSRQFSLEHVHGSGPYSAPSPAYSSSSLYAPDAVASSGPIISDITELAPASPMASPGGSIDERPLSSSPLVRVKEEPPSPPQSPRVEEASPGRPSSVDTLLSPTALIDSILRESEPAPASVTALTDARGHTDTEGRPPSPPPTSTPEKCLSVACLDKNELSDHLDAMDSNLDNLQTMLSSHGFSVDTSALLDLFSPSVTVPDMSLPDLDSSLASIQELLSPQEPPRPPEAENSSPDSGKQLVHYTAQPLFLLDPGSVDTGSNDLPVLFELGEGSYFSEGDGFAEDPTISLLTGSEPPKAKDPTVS
# ETV5, sequence (P41161 whole entry): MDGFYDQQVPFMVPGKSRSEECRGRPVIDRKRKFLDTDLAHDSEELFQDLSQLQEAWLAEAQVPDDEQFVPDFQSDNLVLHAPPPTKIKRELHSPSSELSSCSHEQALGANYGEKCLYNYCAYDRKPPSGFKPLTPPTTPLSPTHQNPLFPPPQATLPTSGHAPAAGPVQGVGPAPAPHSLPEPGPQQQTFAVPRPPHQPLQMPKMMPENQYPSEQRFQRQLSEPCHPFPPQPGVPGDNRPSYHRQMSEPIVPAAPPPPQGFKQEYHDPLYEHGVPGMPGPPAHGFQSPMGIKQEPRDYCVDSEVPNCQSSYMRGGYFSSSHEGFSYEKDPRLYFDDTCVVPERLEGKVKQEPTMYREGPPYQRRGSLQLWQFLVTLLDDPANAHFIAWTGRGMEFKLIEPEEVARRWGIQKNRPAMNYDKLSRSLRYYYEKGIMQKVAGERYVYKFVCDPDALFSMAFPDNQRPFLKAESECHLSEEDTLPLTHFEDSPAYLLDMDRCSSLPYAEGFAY
sequence,measurement,setting,value
CATCCT,binding signal,FLI1,"1.68 fold enrichment (6-mer frequency, TF over GST control)"
same,binding signal,ELK1,"1.65 fold enrichment (6-mer frequency, TF over GST control)"
same,binding signal,GABPA,"1.51 fold enrichment (6-mer frequency, TF over GST control)"
same,binding signal,ERG,"1.75 fold enrichment (6-mer frequency, TF over GST control)"
same,binding signal,ELF1,"1.64 fold enrichment (6-mer frequency, TF over GST control)"
same,binding signal,EHF,"1.62 fold enrichment (6-mer frequency, TF over GST control)"
same,binding signal,SPI1,"1.59 fold enrichment (6-mer frequency, TF over GST control)"
same,binding signal,SPIB,"1.7 fold enrichment (6-mer frequency, TF over GST control)"
same,binding signal,ELK3,"1.68 fold enrichment (6-mer frequency, TF over GST control)"
same,binding signal,FEV,"1.59 fold enrichment (6-mer frequency, TF over GST control)"
same,binding signal,ETV5,"1.63 fold enrichment (6-mer frequency, TF over GST control)"
same,binding signal,HSF1,"1.12 fold enrichment (6-mer frequency, TF over GST control)"
same,binding signal,SPIC,"1.63 fold enrichment (6-mer frequency, TF over GST control)"
same,binding signal,ELF4,"1.62 fold enrichment (6-mer frequency, TF over GST control)"
same,binding signal,ELK4,"1.51 fold enrichment (6-mer frequency, TF over GST control)"
same,binding signal,ETV2,"1.63 fold enrichment (6-mer frequency, TF over GST control)"
same,binding signal,ELF3,"1.59 fold enrichment (6-mer frequency, TF over GST control)"
same,binding signal,CRX,"1.21 fold enrichment (6-mer frequency, TF over GST control)"
same,binding signal,ETV1,"1.55 fold enrichment (6-mer frequency, TF over GST control)"
